# Data from PubChem BioAssay (NCATS).
# Results filed as inconclusive are left out. A call without a number means that no potency is given here. Activity calls are given as the source filed them. The call rests on the fitted dose curve; in most records, active means well fitted inhibition curve with a large enough effect; inconclusive means small, poorly fitted or top-dose-only effect; inactive means flat fitted curve, though single readings scatter.
# Test system: TAB109
# Assay: qHTS profiling for inhibitors of Plasmodium falciparum proliferation (AID 504749); further: nearly all actives have a fitted effect of over 60% in size
# Details: P. falciparum in erythrocytes, SYBR Green DNA, 72 h; series mostly up to 28.7 µM
# How it was run: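 Readout was DNA-dye fluorescence from lysed cultures, ex 485/em 535 nm. Parasitized red cells had grown 72 h with compound; data scaled between 0.29 uM artemisinin and DMSO wells and corrected using vehicle-only plates.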
# Potency means the concentration at half of the fitted maximal effect.
row,Compound,Potency
1,CCCCC(CC)COS(=O)(=O)O (stereo not given),inactive
2,CC1(O)CCC(C(C)(C)O)CC1 (stereo not given),inactive
3,CCCCCCOC(=O)c1cccnc1,inactive
4,FC(F)(F)COCC(F)(F)F,inactive
5,CCCCCCCCCCCC(=O)N(CCO)CCO,inactive
6,O=P(O)(O)OC[C@H]1O[C@](O)(COP(=O)(O)O)[C@@H](O)[C@@H]1O,inactive
7,COc1cc(S(C)=O)ccc1-c1nc2ncccc2[nH]1 (stereo not given),inactive
8,O=c1[nH]c(=O)n([C@H]2C[C@H](O)[C@@H](CO)O2)cc1/C=C/Br,inactive
9,CC(=O)[C@H]1CC[C@H]2[C@@H]3C=CC4=CC(=O)CC[C@@]4(C)[C@H]3CC[C@]12C,inactive
10,NC(N)=O,inactive
11,CCC(C(=O)NC(N)=O)c1ccccc1 (stereo not given),inactive
12,CC(CCc1ccc(O)cc1)NCC(O)c1ccc(O)cc1 (stereo not given),inactive
13,Nc1nccs1,inactive
14,NC(=S)NS(=O)(=O)c1ccc(N)cc1,inactive
15,O=C(OCc1ccccc1)c1ccc(O)cc1,inactive
16,CC1C(=O)CC2C3(C)CCC2(C(C)C(=O)O)C(=O)C13 (stereo not given),inactive
17,O=C(NNCS(=O)(=O)O)c1ccncc1,inactive
18,CC(=O)Nc1ccc(OC(C)=O)cc1,inactive
19,CC/C(=C(/CC)c1ccc(OP(=O)(O)O)cc1)c1ccc(OP(=O)(O)O)cc1,inactive
20,OC[C@H]1O[C@@](CO)(O[C@H]2O[C@H](CO)[C@@H](O)[C@H](O)[C@H]2O)[C@@H](O)[C@@H]1O,inactive

row,Compound,Potency
1,[O-][N+](=Nc1ccccc1)c1ccccc1,inactive
2,NC(=O)[C@H]1O[C@@H](O)[C@H](O)[C@@H](O)[C@@H]1O,inactive
3,CC(C)CCC[C@@H](C)[C@H]1CC[C@H]2[C@@H]3CC[C@@H]4C[C@H](O)CC[C@]4(C)[C@H]3CC[C@]12C,inactive
4,ClC(Cl)Cl,inactive
5,FC(F)(F)C(F)(F)C(F)(F)C(F)(F)C(F)(F)F,inactive
6,CC(CC=O)CCCC(C)(C)O (stereo not given),inactive
7,CC(C)[C@H](N)C(=O)OCC(CO)OCn1cnc2c(=O)[nH]c(N)nc21 (stereo not given in full),inactive
8,CC(C)CCC[C@@H](C)[C@H]1CC[C@H]2[C@@H]3CC=C4C[C@@H](O)CC[C@]4(C)[C@H]3CC[C@]12C,inactive
9,CC(C)c1ncc([N+](=O)[O-])n1C,inactive
10,CCCc1ccc(C(=O)O)cc1,inactive
11,C=CC(=O)O,inactive
12,COC(=O)CC[C@H](N)C(=O)O,inactive
13,CN1C(=O)C[C@@H](C(=O)N[C@@H](Cc2cnc[nH]2)C(=O)N2CCC[C@H]2C(N)=O)NC1=O,inactive
14,Cc1ncc(C[n+]2csc(CCOP(=O)(O)O)c2C)c(N)n1,inactive
15,O=C(O)COc1ccccc1/C=N/NC(=O)c1ccncc1,inactive
16,O=C(/C=C/c1cccc(F)c1)NC1CC1,inactive
17,CC(C)(Oc1ccc(C2CCCc3ccccc32)cc1)C(=O)O (stereo not given),inactive
18,O=C(O)[C@H]1C(=CCO)O[C@H]2CC(=O)N12,inactive
19,CN=C1C=CC(=C(c2ccc(N(C)C)cc2)c2ccc(N(C)C)cc2)C=C1,891 nM (active)
20,CO,inactive
